In all, about 2,300 compounds went through this assay and about 1,500 (65%) were called active.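 How the source made its calls: active means mean inhibition over three repeats above a set limit taken from the earlier primary screen (cut at about 30% in these data); inactive means the rest.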 The set was probably picked from earlier hits. The list is a sample of the results.

In the test the target is Platelet-activating factor acetylhydrolase 2, cytoplasmic (Homo sapiens) (UniProt Q99487). Kind of test: PAFAH2 enzyme inhibitors, confirmation, biochemical, fluorescence polarization, human (AID 493030).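 Further: inhibitor blocks binding of rhodamine activity probe so polarization falls; 0% = enzyme with DMSO and 100% = wells lacking PAFAH2 protein.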 Particulars: recombinant PAFAH2, FP-rhodamine activity probe, at 3.39 µM, stronger effect = higher value.
Turning to `CCS(=O)(=O)c1ccc(O)c(NC(=O)COc2ccc(Cl)cc2)c1`, the inhibition is 60.8% (active).
Consider `CCOc1ncccc1C(=O)OCC(=O)Nc1cccc(S(=O)(=O)N2CCCCCC2)c1`, for which the inhibition was 57.6% (active).
Take `O=C(COC(=O)c1ccc2c(c1)OCCO2)NCc1ccccc1`: the inhibition is 45.8% (active).
As to `Cc1cc(NC(=O)COC(=O)/C=C/c2ccc(C)o2)no1`, the inhibition was 14.1% (inactive).
Take `O=C(COC(=O)c1cccc(Cl)c1)NC1CCCCCCC1`: the inhibition is 67.1% (active).
In the case of `Cc1ccc(NC(=O)COC(=O)C2C3CC4OC(=O)C2C4C3)cc1Cl` (centres undefined) it was 76% (active); in that of `COc1ccc(C2=NN(c3nc4ccccc4s3)C(=O)C2)cc1`, 46.9% (active).
For `O=C(COC(=O)c1ccco1)Nc1ccc(Cl)cn1`, the inhibition is 33.1% (active).
Consider `CC1CC1C(=O)OCC(=O)Nc1cccc(F)c1` (centres undefined), for which the inhibition is 83.6% (active).
Take `Cc1cccc(C(=O)OCC(=O)Nc2ccc(F)cc2)c1`: the inhibition was 81.4% (active).
The value for `N#Cc1ccccc1Sc1ccccc1C(=O)OCC(=O)NC1CCCCC1` was 21.3% (inactive); that for `CCCCN1Cc2c(nc3cc(-c4ccccc4)[nH]n3c2=O)C1=O` was 5.46% (inactive).
With `CC(C)COC(=O)n1c(=O)oc2ccc(S(=O)(=O)N3CCCCC3)cc21`, the inhibition was 69.2% (active).
For `COc1ccc(/C=C/C(=O)OCC(=O)Nc2cccc(Oc3ccccc3)c2)c(OC)c1`, the inhibition was 34.4% (active).
Consider `COc1cccc(NC(=O)COC(=O)/C=C/c2ccco2)c1`, for which the inhibition was 77.9% (active).
With `O=C(COC(=O)C1CC2C=CC1C2)Nc1ccccc1` (centres undefined), the inhibition was 69.6% (active).
In the case of `O=C(COC(=O)c1ccc(F)cc1)Nc1ccc2c(c1)OCO2` it was 72.8% (active); in that of `CCC(C)(C)c1ccc(Oc2ccc(NC(=O)COC(=O)C3=COCCO3)cc2)cc1`, 61.5% (active); in that of `Cc1ccc(F)cc1S(=O)(=O)Nc1cccc(C(=O)N2CCCC(C(N)=O)C2)c1` (centres undefined), 12.6% (inactive).
The value for `O=C(c1cccnc1)N(c1cc2sc(=O)oc2c2ccccc12)S(=O)(=O)c1ccccc1` was 25% (inactive).
In the case of `O=C(COC(=O)/C=C/c1cccs1)NC1CCCCC1` it was 87.9% (active).
On to `CC(NC(=O)COC(=O)c1ccc2c(c1)OCO2)c1ccccc1` (centres undefined), for which the inhibition was 45.8% (active).
For the compound `CC(=O)Nc1ccc(C(=O)OCC(=O)Nc2ccc([N+](=O)[O-])cc2C(F)(F)F)cc1`, the inhibition is 34.5% (active).
In the case of `CC(=O)Nc1ccc(NC(=O)COC(=O)c2ccccc2C(=O)c2ccccc2)cc1` it was 18.4% (inactive); in that of `CCC1OC(c2ccc([N+](=O)[O-])cc2)=Nc2ccccc21` (centres undefined), 13.7% (inactive).
With `CCc1ccc(C(=O)OCC(=O)NCC(F)(F)F)cc1`, the inhibition was 51.9% (active).
Consider `Cc1oc2cc(Br)c(O)c(Br)c2c1C(=O)c1ccccc1`, for which the inhibition is 49.5% (active).
Consider `CC1=NN(c2ccc(Cl)c(C(=O)O)c2)C(=O)/C1=C/c1ccc(-c2ccccc2[N+](=O)[O-])o1`, for which the inhibition is 27.5% (inactive).
As to `Cc1cnc(NC(=O)CSc2c(Cl)cccc2Cl)s1`, the inhibition is 21.7% (inactive).

A word on the inhibition: it is the percentage by which the read-out fell short of the control.
